# Data published in PMC13494018.
# Unmarked numbers belong to inactive results. No rule for the calls is given here.
# B1: design_619_5728adc2-0aea-404f-92dd-a4575c53f550_1666_dldesign_0_cycle1_af2pred (protein)
# chain: SEADAAALDELARLAGEVTGKPEEALALAEIAKQDPLALATLAAMARQARAASPEEAAQLARNAFQIMKALA
# B2: design_619_5728adc2-0aea-404f-92dd-a4575c53f550_1766_dldesign_0_cycle1_af2pred (protein)
# chain: ADPAALAAIQEQRDKALKEIEEAAKEAKETTEEEARKKIVDAAHTATAQLAQIGVAHPAVAAEAGQAISEILDAGKRALEEAKKNA
# B3: design_619_5728adc2-0aea-404f-92dd-a4575c53f550_302_dldesign_0_cycle1_af2pred (protein)
# chain: EREEVLREAIELLEKTAEAAKALGTPAGEILAASARALARLLREQRDEISLEGAKGYLELAKQLAAGVEAA
# B4: design_619_5728adc2-0aea-404f-92dd-a4575c53f550_1269_dldesign_0_cycle1_af2pred (protein)
# chain: AKEEAKEKAKKLVEEAKKLAEAAIADPSQYPAQAAKMTKLAEEAAKLGKELDPEIFGEAAQEILRLLIQAAQAVN
# B5: design_619_5728adc2-0aea-404f-92dd-a4575c53f550_440_dldesign_0_cycle1_af2pred (protein)
# chain: VTPEASKIAANSALALAKNILENVGVMSPEEAAGAVQVVVDLVKNSLPSEKEKHVEIAEVLKEAAKKNPANAAVLEAGAKAIEEIL
# B6: design_619_5728adc2-0aea-404f-92dd-a4575c53f550_577_dldesign_0_cycle1_af2pred (protein)
# chain: AESIAREAVAQIAALAAAGVADPAAKGEQATAILQTAAAAQKAIRAAGGPESLLNAVQAAAGAAIAALVA
# B7: design_619_5728adc2-0aea-404f-92dd-a4575c53f550_437_dldesign_0_cycle1_af2pred (protein)
# chain: AAAEEAALAKAKKEAAEAAVKAVEYAARAGDPALAAKATRLLHEAQLTTDLEEAKKYLEEIKKLLKEAKERAE
# B8: design_619_5728adc2-0aea-404f-92dd-a4575c53f550_1124_dldesign_0_cycle1_af2pred (protein)
# chain: ELEELRKEAEAKAAEARALAAEGAKYDPTAAALFNAALRFFEIAIRLAEEGGDPEEARAALDAGTTLLAAGRAVLAAAAAAAA
# B9: design_619_5728adc2-0aea-404f-92dd-a4575c53f550_1912_dldesign_0_cycle1_af2pred (protein)
# chain: AAQQQAQVAAAATQAVADQTIKVAEELGKYDPELAKKYKEEATKIKKQAQEAAKQGQQGLQQVNQLLSQALELLGEAAKKLREAK
# B10: design_619_5728adc2-0aea-404f-92dd-a4575c53f550_396_dldesign_0_cycle1_af2pred (protein)
# chain: DEAKKQAEKHYKLAKEHLEKAIASKDEKEAKAHVSRARLNALAAASLDPSVAPEMLAMLKATAEALKDHPEAKAEAEEAAKLVAQLA
# B11: design_619_5728adc2-0aea-404f-92dd-a4575c53f550_1162_dldesign_0_cycle1_af2pred (protein)
# chain: SPVEQYAKAQADMLKEAAGVDDATAQAFADYIVANPALATQAGAMTVAIVRAADAARAAAAAAAAAAAAAAAA
# B12: design_619_5728adc2-0aea-404f-92dd-a4575c53f550_1117_dldesign_0_cycle1_af2pred (protein)
# chain: SAAAAAAAGALAVEEAKRFAEEQLAYGKAEDPGVGMQAIATYANRKAVEYASDPATASAIVSIGVEAMEELARWRREREA
# B13: design_619_5728adc2-0aea-404f-92dd-a4575c53f550_1668_dldesign_0_cycle1_af2pred (protein)
# chain: ARAVVEAAANELAAETLRAGWQAGETGDAIAARIRAILEAGREVAEELAARNPAVTLEEARAAVRERAERLLAEAAA
# B14: design_619_5728adc2-0aea-404f-92dd-a4575c53f550_1814_dldesign_0_cycle1_af2pred (protein)
# chain: DEELRKEVLEKIKELEAKAKEAAADPATQGLAVFLKNTAATARRELEKDAELGLAVVEAGEEGLAYLQAS
# B15: design_619_5728adc2-0aea-404f-92dd-a4575c53f550_1264_dldesign_0_cycle1_af2pred (protein)
# chain: GEEAAKKAEKAVEALKQGAKEAAKGTPELAANTAKSYITMAKSIAKGAKRADGGEAAKKVEKKAKEAIAEAKKLAKAAA
# B16: design_619_5728adc2-0aea-404f-92dd-a4575c53f550_1820_dldesign_0_cycle1_af2pred (protein)
# chain: AEAAKRAAAEAAVKKAAELAAKADPALAKRILDAKTIAEGISAAFTAAAQLIQKDPELAAEIVKEAEKAA
# B17: design_619_5728adc2-0aea-404f-92dd-a4575c53f550_649_dldesign_0_cycle1_af2pred (protein)
# chain: GEELAKEVEKKAKEVLEKVKEKAKEIAAKGTPEQAREAKGLVARARAYAIAAVGAARTIPELAKRYLELAKKEAERL
# B18: design_619_5728adc2-0aea-404f-92dd-a4575c53f550_1575_dldesign_0_cycle1_af2pred (protein)
# chain: AAWQALEIAKKAGLALAKSAAAMPNPEDAKKAAETAKDMVTATAQAVIDAGGDKEKAKALVEEVKKAAEAGVKAAKA
# B19: design_619_5728adc2-0aea-404f-92dd-a4575c53f550_548_dldesign_0_cycle1_af2pred (protein)
# chain: AALRHRTMAALFGRAVTLTGEAGRQAALNAAQMAAVLDPAAGAEFAAAIAEAAKATGDAGVHAVAAEFAAKEAAAAAAAAA
# B20: design_619_5728adc2-0aea-404f-92dd-a4575c53f550_927_dldesign_0_cycle1_af2pred (protein)
# chain: AAALDSARGEAAVTAAKLYGLAYKLDPELGAQAAAALAAILRDKATAVEGAKAAAAVAEKLKEKDPENAGELEKKLKELAEKLKAA
# B21: design_619_5728adc2-0aea-404f-92dd-a4575c53f550_740_dldesign_0_cycle1_af2pred (protein)
# chain: GAAEEARRLVEEVEAALKEAEAAAAADAAEGLRAAGELAVLAAEAAARALRLGDEEAFRRISAAIARATALAQQLAA
# B22: design_619_5728adc2-0aea-404f-92dd-a4575c53f550_1536_dldesign_0_cycle1_af2pred (protein)
# chain: SAALEEARREFEAAVELLAEHPDLAAKVREGFELGVTDIGAGLALLTEARREALELGLEAAAREIRAGMAALLRAHL
# B23: design_619_5728adc2-0aea-404f-92dd-a4575c53f550_605_dldesign_0_cycle1_af2pred (protein)
# chain: GQVAVNAAKGVAKTAISYAERLAKVEGEEGKKFLEEVKKETTKLVEEAKKSTPEKAQQLLAELVDLMKEVAERAAAAEAAAAAAAA
# B24: design_619_5728adc2-0aea-404f-92dd-a4575c53f550_1867_dldesign_0_cycle1_af2pred (protein)
# chain: AAEKAALLAAAEATLARAQEVLAQAKKYPEVQPLAAAALGYALAAQGAVLVDPATGKAFLAKAQALLAEAEAQIKALEA
# B25: design_619_5728adc2-0aea-404f-92dd-a4575c53f550_766_dldesign_0_cycle1_af2pred (protein)
# chain: MLGAEWARQQARRTAERAAELLAADPAAGAAAFARARTIVELAKGIDPEVGKAAQAEVEAIEAQAKAAAAAA
# B26: design_619_5728adc2-0aea-404f-92dd-a4575c53f550_1864_dldesign_0_cycle1_af2pred (protein)
# chain: MEEEKEKKEKEKLKKAKELLKKAKEMAENVAEYSVGEILRVATEAIRLATEAAKGKLKEEGKKVADEARKVAAEAARRALALQ
# B27: design_619_5728adc2-0aea-404f-92dd-a4575c53f550_521_dldesign_0_cycle1_af2pred (protein)
# chain: GEEEELKKKQQEVAERAKEAAELAKEAAKLSGQTEVANAVEAAAKQAAAAAEADPSAVESQLKFVEQLLEIALAALAAAKAAAAAA
# B28: design_619_5728adc2-0aea-404f-92dd-a4575c53f550_1938_dldesign_0_cycle1_af2pred (protein)
# chain: AKEEAKKLLEKTKKEAEKAVKEAEAGTPTTAAEQAVKVLEFGKEAVEKARELGDEETAEQIAQVTNEAVAKITKAAIAKAK
# B29: design_619_5728adc2-0aea-404f-92dd-a4575c53f550_252_dldesign_0_cycle1_af2pred (protein)
# chain: AAKEIAKQAQEAGKAAIAAAEALGKAKDPEEAKQMQEIAKALQQNAQAAAKAGDAKVAQAALNALRGLLRNAEAALAAAK
# B30: design_619_5728adc2-0aea-404f-92dd-a4575c53f550_930_dldesign_0_cycle1_af2pred (protein)
# chain: GEVKEQAEKELKKLEEAAKKTEEEAKKAAKAGATVAAAQIKATVKAALKNAKELFEKDPEQGLQAAKAALQVAETLLESAKGLIKAA
# B31: design_619_5728adc2-0aea-404f-92dd-a4575c53f550_1353_dldesign_0_cycle1_af2pred (protein)
# chain: GETGEAKREGARVAARLGAAAVQLAAVDPEVAKKAQAAVGEVLEAMEAAAKDPSKVEEVKKAREKAEKALKEAEKTLA
# B32: design_619_5728adc2-0aea-404f-92dd-a4575c53f550_447_dldesign_0_cycle1_af2pred (protein)
# chain: EELVKKAKEETTKLLEKAKEEAPGLGTLALNSFNNGFKEGVKEAYERLKKLYEWVTANATTPEQKKVAELIKKAYEVAKKAAEA
# B33: design_619_5728adc2-0aea-404f-92dd-a4575c53f550_253_dldesign_0_cycle1_af2pred (protein)
# chain: AAAAAEAAVAAAMAQINALVAEANRLLIEAQKTGNVELAKKAYELAEKAAAVGKATPALAKMAEALSKVVKEMAKATIKQAEAQA
# B34: design_619_5728adc2-0aea-404f-92dd-a4575c53f550_1681_dldesign_0_cycle1_af2pred (protein)
# chain: AEKAKQAAELAEVLAATAEQAPQLTPAQIAAVANTVAIGLKGLGEAKEAAELAEKAAEAAKRDKEEAVKLLREAAEALKKLAA
# B35: design_619_5728adc2-0aea-404f-92dd-a4575c53f550_1370_dldesign_0_cycle1_af2pred (protein)
# chain: AAAAVAANRAAAAATAETYKAKGKAAAADPAAALAYYNAAGLYAGLAKGDPEAEFAKYKAEADALIAAAKA
# B36: design_619_5728adc2-0aea-404f-92dd-a4575c53f550_1087_dldesign_0_cycle1_af2pred (protein)
# chain: GPEVAERVARSARGIAEVLRGLADSIRAAGGSPAAEERVRAAAEEAERLAREAEEAAGDAEVARRLAEEANRLLQEATAVAMADLQAV
# B37: design_619_5728adc2-0aea-404f-92dd-a4575c53f550_1042_dldesign_0_cycle1_af2pred (protein)
# chain: DAKEHAERALELAKEAAESGSVALASRAMQELALAINADPALGAEAAKEAAKIFAKNPELAGFGEAAVAIAA
# B38: design_619_5728adc2-0aea-404f-92dd-a4575c53f550_1779_dldesign_0_cycle1_af2pred (protein)
# chain: SAATEIATRTAQAAIRAGEEALERAREALEGETGREEVEREVARIEAQAETLELLAEGSPEIAPTANAKAEEFRREAERLREEAE
# Target: CD276, Q5ZPR3
# Sequence (Q5ZPR3 whole entry): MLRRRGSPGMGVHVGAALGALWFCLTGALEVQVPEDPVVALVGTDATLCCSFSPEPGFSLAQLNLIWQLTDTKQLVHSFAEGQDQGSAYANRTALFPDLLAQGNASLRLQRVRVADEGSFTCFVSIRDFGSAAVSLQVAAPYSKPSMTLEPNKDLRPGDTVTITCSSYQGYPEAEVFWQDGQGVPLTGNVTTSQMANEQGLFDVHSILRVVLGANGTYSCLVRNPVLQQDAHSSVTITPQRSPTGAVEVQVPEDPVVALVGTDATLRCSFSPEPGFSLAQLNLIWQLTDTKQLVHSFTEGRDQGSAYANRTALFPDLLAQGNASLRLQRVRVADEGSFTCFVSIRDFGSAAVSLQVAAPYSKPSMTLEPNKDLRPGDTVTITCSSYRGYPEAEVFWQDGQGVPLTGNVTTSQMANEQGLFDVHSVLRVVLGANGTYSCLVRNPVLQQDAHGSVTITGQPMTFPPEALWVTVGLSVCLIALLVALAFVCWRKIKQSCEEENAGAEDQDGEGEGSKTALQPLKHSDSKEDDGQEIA
row,Binder,binding in a display sort
1,B1,not found
2,B2,not found
3,B3,not found
4,B4,not found
5,B5,not found
6,B6,not found
7,B7,not found
8,B8,not found
9,B9,not found
10,B10,not found
11,B11,not found
12,B12,not found
13,B13,not found
14,B14,not found
15,B15,not found
16,B16,not found
17,B17,not found
18,B18,not found
19,B19,not found

row,Binder,binding in a display sort
1,B20,not found
2,B21,not found
3,B22,not found
4,B23,not found
5,B24,not found
6,B25,binds (active)
7,B26,not found
8,B27,not found
9,B28,not found
10,B29,not found
11,B30,not found
12,B31,not found
13,B32,not found
14,B33,not found
15,B34,not found
16,B35,not found
17,B36,not found
18,B37,not found
19,B38,not found
